Measurements published in PubChem BioAssay (NCI).
Compounds without any hit were thinned out: in the full panel of roughly 79,000, 15% have a hit. Calls of active or inactive are those of the source. Rule as the data show it: active = growth inhibition above about 70%; inactive = the rest.

Experiments:
[1] = NCI Yeast Anticancer Drug Screen. Data for the rad52 strain (AID 147);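 also: 0% = growth of vehicle-treated control cultures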; settings: S. cerevisiae rad52 mutant growth inhibition, hits give high values
In short: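 Compounds are applied to a genetically defined yeast strain lacking normal DNA damage repair, and inhibition of growth is expressed relative to cultures given vehicle only.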

[2] = NCI Yeast Anticancer Drug Screen. Data for the wt1 strain (AID 149);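 also: 0% = growth of vehicle-treated wt1 cultures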; settings: S. cerevisiae wt1 strain (SPY 50644) growth inhibition, hits give high values
In short: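 Vehicle-normalised growth inhibition; strain wt1; compound exposure.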

[3] = NCI Yeast Anticancer Drug Screen. Data for the rad50EPP+ strain (AID 151);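 also: 0% = growth of vehicle-treated control cultures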; settings: S. cerevisiae rad50 mutant strain, hits give high values
In short: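 Compounds were applied to the rad50EPP+ yeast strain, which bears a defined DNA repair alteration, and growth inhibition was determined relative to vehicle-treated cultures.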

[4] = NCI Yeast Anticancer Drug Screen. Data for the mgt1 strain (AID 153); settings: S. cerevisiae mgt1 mutant growth inhibition, hits give high values
In short: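 Strain: mgt1 yeast, one of a set carrying defined DNA damage repair or cell cycle control alterations. Compound-treated growth compared with vehicle.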

[5] = NCI Yeast Anticancer Drug Screen. Data for the rad50 strain (AID 155);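 also: 0% = growth of vehicle-only cultures of the same strain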; settings: S. cerevisiae rad50 strain growth inhibition, hits give high values
In short: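 A DNA repair-deficient yeast mutant serves as the test organism; compound-induced growth inhibition is calculated against vehicle-treated cells.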

[6] = NCI Yeast Anticancer Drug Screen. Data for the mec2-1 strain (AID 157); settings: S. cerevisiae mec2-1 strain, hits give high values
In short: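 Strain: mec2-1 (DNA repair/cell cycle alteration). Compound exposure, then growth measured; inhibition expressed relative to vehicle.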

[7] = NCI Yeast Anticancer Drug Screen. Data for the rad14 strain (AID 159);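 also: 0% = growth of vehicle-treated control cultures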; settings: S. cerevisiae rad14 strain growth inhibition, hits give high values
In short: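 Vehicle-treated cultures served as the baseline for growth inhibition of a DNA repair-mutant yeast strain exposed to each compound.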

[8] = NCI Yeast Anticancer Drug Screen. Data for the sgs1 mgt1 strain (AID 161);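 also: 0% = growth of cultures given vehicle only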; settings: S. cerevisiae sgs1 mgt1 strain, hits give high values
In short: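 Test agents were incubated with a DNA-repair-mutant yeast strain. Growth was then read and compared against vehicle-treated controls.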

[9] = NCI Yeast Anticancer Drug Screen. Data for the CLN2oe strain (AID 163);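 also: 0% = growth of vehicle-only control cultures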; settings: S. cerevisiae CLN2oe strain, hits give high values
In short: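 Growth of a genetically modified yeast strain is measured after compound exposure and compared with cultures given vehicle alone.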

[10] = NCI Yeast Anticancer Drug Screen. Data for the cln2 rad14 strain (AID 165);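 also: 0% = growth equal to vehicle treated cultures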; settings: S. cerevisiae cln2 rad14 strain, hits give high values
In short: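 Compounds are applied to the cln2 rad14 yeast strain, and growth is then compared with that of vehicle-treated cultures to give inhibition.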

[11] = NCI Yeast Anticancer Drug Screen. Data for the bub3 strain (AID 167); settings: S. cerevisiae bub3 mutant strain, hits give high values
In short: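 Inhibition values come from growth of compound-treated mutant yeast normalised to vehicle-treated controls.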

[12] = NCI Yeast Anticancer Drug Screen. Data for the wt2 strain (AID 169);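 also: 0% = growth of vehicle-treated yeast cultures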; settings: S. cerevisiae wt2 strain growth inhibition, hits give high values
In short: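 This strain belongs to a panel of yeast strains with defined genetic alterations in DNA damage repair or cell cycle control. Compounds are applied, and growth inhibition is measured against vehicle-treated cultures.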

[13] = NCI Yeast Anticancer Drug Screen. Data for the mlh1 strain (AID 171);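 also: 0% = growth of vehicle-treated control cultures of the same strain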; settings: S. cerevisiae mlh1 strain growth inhibition, hits give high values
In short: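 Growth of the mutant yeast strain after compound exposure, expressed as inhibition relative to vehicle-only controls.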

[14] = NCI Yeast Anticancer Drug Screen. Data for the sgs1 strain (AID 173);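 also: 0% = growth of vehicle-only control cultures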; settings: S. cerevisiae sgs1 mutant, hits give high values
In short: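 Growth of a yeast strain bearing a defined genetic alteration is measured after compound treatment. Inhibition is expressed relative to vehicle-only controls.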

[15] = NCI Yeast Anticancer Drug Screen. Data for the mlh1 rad18 strain (AID 175); settings: S. cerevisiae mlh1 rad18 strain growth inhibition, hits give high values
In short: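 Read-out is yeast growth inhibition, calculated against vehicle-only controls. The compound was applied to a strain engineered with DNA damage repair alterations.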

[16] = NCI Yeast Anticancer Drug Screen. Data for the rad18 strain (AID 177); settings: S. cerevisiae rad18 mutant growth inhibition, hits give high values
In short: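 Growth of the mutant yeast strain after compound exposure, normalised to vehicle-only cultures.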

[17] = at 5.0 µM (retest, dose inferred, filed as 0.5)
[18] = at 50.0 µM (retest, dose inferred, filed as 5.0)

Measured: growth inhibition

O=[N+]([O-])O.[NH-]C1CCCCC1[NH-].[NH-]C1CCCCC1[NH-].[NH-]C1CCCCC1[NH-].[OH-].[OH-].[OH-].[Pt+4].[Pt+4].[Pt+4] (stereo unspecified)
inactive: [1]; at 1.2 µM -29% | [1]; at 3.7 µM -36% | [1]; at 11.0 µM -51% | [1]; at 33.0 µM -26% | [1]; at 100.0 µM -25% | [2]; at 1.2 µM -15% | [2]; at 3.7 µM -12% | [2]; at 11.0 µM -14% | [2]; at 33.0 µM -14% | [2]; at 100.0 µM -3% | [3]; at 1.2 µM -28% | [3]; at 3.7 µM -26% | [3]; at 11.0 µM -19% | [3]; at 33.0 µM -28% | [3]; at 100.0 µM -31% | [4]; at 1.2 µM -14% | [4]; at 3.7 µM -15% | [4]; at 11.0 µM -19% | [4]; at 33.0 µM -12% | [4]; at 100.0 µM -7% | [5]; at 1.2 µM -6% | [5]; at 3.7 µM -14% | [5]; [17] 17% | [5]; at 11.0 µM -14% | [5]; at 33.0 µM -2% | [5]; [18] 20% | [5]; at 50.0 µM 50.8% | [5]; at 100.0 µM -11% | [6]; at 1.2 µM 12% | [6]; at 3.7 µM -6% | [6]; [17] 16% | [6]; at 11.0 µM 0% | [6]; at 33.0 µM 4% | [6]; [18] 14% | [6]; at 50.0 µM -15.5% | [6]; at 100.0 µM 63% | [7]; at 1.2 µM -5% | [7]; at 3.7 µM -16% | [7]; at 11.0 µM -33% | [7]; at 33.0 µM -5% | [7]; at 100.0 µM -10% | [8]; [17] 27% | [8]; [18] 45% | [8]; at 50.0 µM -22.4% | [9]; at 1.2 µM -8% | [9]; at 3.7 µM -17% | [9]; at 11.0 µM -17% | [9]; at 33.0 µM -23% | [9]; at 100.0 µM -13% | [10]; [17] 12% | [10]; [18] 21% | [10]; at 50.0 µM -7.35% | [11]; at 1.2 µM -4% | [11]; at 3.7 µM -9% | [11]; [17] 20% | [11]; at 11.0 µM -14% | [11]; at 33.0 µM -14% | [11]; [18] 25% | [11]; at 50.0 µM -32% | [11]; at 100.0 µM -9% | [12]; at 1.2 µM -46% | [12]; at 3.7 µM -58% | [12]; at 11.0 µM -55% | [12]; at 33.0 µM -51% | [12]; at 100.0 µM -36% | [13]; at 1.2 µM 2% | [13]; at 3.7 µM -10% | [13]; at 11.0 µM -6% | [13]; at 33.0 µM -13% | [13]; at 100.0 µM 12% | [14]; at 1.2 µM -22% | [14]; at 3.7 µM -30% | [14]; at 11.0 µM -19% | [14]; at 33.0 µM 6% | [14]; at 100.0 µM 8% | [15]; [17] 40% | [15]; at 50.0 µM 28.6% | [16]; at 1.2 µM -21% | [16]; at 3.7 µM 2% | [16]; at 11.0 µM 18% | [16]; at 33.0 µM 54%
active: [15]; [18] 71% | [16]; at 100.0 µM 82%

COc1cc(C2c3cc4c(cc3[C@@H](Nc3ccc(N)cc3)C3COC(=O)[C@H]23)OCO4)cc(OC)c1O (stereo partly specified)
inactive: [2]; at 1.2 µM -35% | [2]; at 3.7 µM 64% | [3]; at 1.2 µM -2% | [3]; at 3.7 µM 12% | [3]; at 11.0 µM 63% | [4]; at 1.2 µM -16% | [4]; at 3.7 µM 66% | [6]; at 1.2 µM 14% | [7]; at 1.2 µM 2% | [7]; at 33.0 µM 37% | [8]; [17] 18% | [9]; at 1.2 µM 0% | [9]; at 3.7 µM 62% | [9]; at 33.0 µM 41% | [10]; [17] 20% | [11]; at 1.2 µM -33% | [11]; at 3.7 µM 55% | [11]; [17] 22% | [12]; at 1.2 µM -1% | [12]; at 3.7 µM 42% | [13]; at 1.2 µM -4% | [14]; at 1.2 µM 16% | [16]; at 1.2 µM -11%
active: [1]; at 1.2 µM 92% | [1]; at 3.7 µM 92% | [1]; at 11.0 µM 95% | [1]; at 33.0 µM 92% | [1]; at 100.0 µM 87% | [2]; at 11.0 µM 95% | [2]; at 33.0 µM 94% | [2]; at 100.0 µM 88% | [3]; at 33.0 µM 85% | [3]; at 100.0 µM 89% | [4]; at 11.0 µM 94% | [4]; at 33.0 µM 95% | [4]; at 100.0 µM 90% | [5]; at 1.2 µM 91% | [5]; at 3.7 µM 95% | [5]; [17] 92% | [5]; at 11.0 µM 95% | [5]; at 33.0 µM 94% | [5]; [18] 95% | [5]; at 50.0 µM 82.8% | [5]; at 100.0 µM 88% | [6]; at 3.7 µM 89% | [6]; [17] 70% | [6]; at 11.0 µM 95% | [6]; at 33.0 µM 93% | [6]; [18] 96% | [6]; at 50.0 µM 90% | [6]; at 100.0 µM 88% | [7]; at 3.7 µM 71% | [7]; at 11.0 µM 95% | [7]; at 100.0 µM 92% | [8]; [18] 94% | [8]; at 50.0 µM 85.3% | [9]; at 11.0 µM 92% | [9]; at 100.0 µM 88% | [10]; [18] 90% | [10]; at 50.0 µM 85.9% | [11]; at 11.0 µM 92% | [11]; at 33.0 µM 85% | [11]; [18] 93% | [11]; at 50.0 µM 84.8% | [11]; at 100.0 µM 85% | [12]; at 11.0 µM 92% | [12]; at 33.0 µM 94% | [12]; at 100.0 µM 93% | [13]; at 3.7 µM 74% | [13]; at 11.0 µM 93% | [13]; at 33.0 µM 93% | [13]; at 100.0 µM 90% | [14]; at 3.7 µM 77% | [14]; at 11.0 µM 92% | [14]; at 33.0 µM 94% | [14]; at 100.0 µM 88% | [15]; [17] 70% | [15]; [18] 94% | [15]; at 50.0 µM 85.9% | [16]; at 3.7 µM 72% | [16]; at 11.0 µM 93% | [16]; at 33.0 µM 93% | [16]; at 100.0 µM 85%
